From PubChem BioAssay AID1240 (Sanford-Burnham Center for Chemical Genomics, 2008) come the findings set out here.

Screen size: about 50,000 compounds; about 800 (1.6%) showed an effect of 50% or more. This excerpt belongs to a sample that is enriched for strong results.

Bcl-2-like protein 10 (Homo sapiens), sequence (Q9HD36 whole entry, looked up): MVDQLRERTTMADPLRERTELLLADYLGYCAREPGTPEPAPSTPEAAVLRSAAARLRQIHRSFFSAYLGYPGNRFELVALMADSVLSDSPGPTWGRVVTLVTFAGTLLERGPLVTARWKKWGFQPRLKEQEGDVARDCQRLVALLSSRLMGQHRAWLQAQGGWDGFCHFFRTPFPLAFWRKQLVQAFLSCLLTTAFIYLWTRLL

This assay addresses Bcl-2-like protein 10 (Homo sapiens) (UniProt Q9HD36). As to the kind of experiment: TR3 peptide-Bcl-B binding displacers, biochemical primary FP assay, phenotype converters (AID 1240).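 Note: 0% = Bcl-B with tracer peptide and DMSO and 100% = tracer peptide lacking Bcl-B.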 As to conditions: GST-Bcl-B / FITC-TR3 peptide fluorescence polarization; stronger effect = higher value; compound at 3.75 mg/L. On the technique in general: In fluorescence polarisation assays a small probe gives low polarisation when free and higher when bound to something large.
For the compound `COc1ccccc1CC(=O)Nc1cc(C)ccn1`, the displacement was 12.9%.
The result for `CCOC(=O)c1ccccc1NC(=O)CN(c1ccc(Br)cc1)S(C)(=O)=O` reads -5%; that for `Fc1ccc(Nc2nc(-c3ccncc3)nc3ccccc23)cc1F`, 47.8%; that for `N#C/C(=C\c1ccc(-c2ccc(Br)cc2)o1)c1nc2ccccc2[nH]1`, 2.1%.
With `Cc1ccc2nsnc2c1NC(=O)c1ccc(-c2ccc([N+](=O)[O-])cc2)o1`, the displacement is 16.6%.
The result for `Cc1c(NC(=O)c2ccc(-c3cccc([N+](=O)[O-])c3)o2)cccc1-c1nc2ccccc2s1` reads 3.7%; that for `CC1=C(C(=O)OC(C)C)C(c2ccc(F)cc2)NC(=O)N1` (stereo unspecified), 6.9%; that for `C=CCn1c(C)nc2c(cnn2-c2ccccc2)c1=O`, -0.7%.
The result for `NNC(=O)CSc1nc2ccccc2n1Cc1ccccc1` reads -9.6%.
Take `O=S(=O)(NC(c1cccs1)C(Cl)(Cl)Cl)c1ccc(Cl)cc1` (stereo unspecified): the displacement was determined as 7%.
The value for `C=CCn1c(=S)[nH]c2sc3c(c2c1=O)CCc1ccccc1-3` was -4.7%.
Consider `CCC(=O)Nc1ccc(O)c(-c2nc3cc(C)c(C)cc3o2)c1`, for which the displacement was -7%.
In the case of `Cc1cc2nc3s/c(=C/c4ccc5c(c4)OCO5)c(=O)n3c2cc1C`, the displacement came to -11.4%.
`O=c1c2c3c(sc2[nH]c(=S)n1-c1ccccc1)-c1ccccc1CC3`: the displacement came out at 102%.
With `COC(=O)CSc1nc(NC(C)=O)nc(C)c1Br`, the displacement is 4.5%.
Consider `CC(=O)NC1=NC(=O)/C(=C\c2cccc([N+](=O)[O-])c2)S1`, for which the displacement is -42.2%.
The result for `COc1ccc(/C=C2\SC(=Nc3ccc(O)cc3)NC2=O)cc1OC` reads -6.3%; that for `O=C1C(=Cc2ccc(I)o2)C(=O)c2ccccc21`, 37.1%; that for `CCSc1sc(CC)cc1C(=O)O`, 15.4%.
Take `O=C(Cn1cc(/C=C2/C(=O)NC(=O)N(c3ccccc3F)C2=O)c2ccccc21)Nc1ccccc1`: the displacement was 51.1%.
`COC(=O)c1ccc(-c2ccc(/C=C3/SC(=S)N(c4ccccc4)C3=O)o2)cc1`: the displacement was 12.6%.
The result for `CCc1nnc(NC(=O)C2CCCC2)s1` reads -7.8%; that for `O=C1NC(=S)N/C1=C/c1cccc(O)c1`, -6.7%; that for `CC(=O)c1ccc2c3c(onc13)-c1ccccc1C2=O`, 2.4%.
For `COc1ccc(CN(C)C(=O)c2cccc(C(=O)N(C)Cc3ccc(OC)cc3)c2)cc1`, the displacement worked out at 10.7%.
Turning to `NC1=NC(=O)/C(=C\c2ccc(S(=O)(=O)O)cc2)S1`, the displacement is 12.8%.
The value for `CCc1ccc(S(=O)(=O)Nc2ccccc2OC)cc1` was 13.8%; that for `CCn1cc(/C=C2/C(=O)NN(c3ccccc3)C2=O)c2ccccc21` was 13.1%; that for `O=C(Cn1c2ccccc2c(=O)c2ccccc21)N/N=C/c1cc([N+](=O)[O-])ccc1N1CCCC1` was 73.6%.
The value for `COC(=O)c1ccc(-n2c(C)cc(C=C3C(=O)NC(=S)NC3=O)c2C)cc1` was 24.8%; that for `O=C1S/C(=C/c2ccc(-c3cccc([N+](=O)[O-])c3)o2)C(=O)N1c1ccccc1` was 111%.
For the compound `COC(=O)C1=C(C)N(C)C(=O)/C1=C\c1ccc(C(=O)OC)cc1`, the displacement worked out at 16.4%.
The result for `Cc1ccc2c(c1)C1C=CCC1C(C(=O)O)N2` (stereo unspecified) reads 142%.
As for `COc1cccc(CN2CCN(C(=O)c3cccc(Cl)c3)CC2)c1`, the displacement is 3.6%.
The value for `Nc1ccc2c(c1)C(=O)c1ccccc1C2=O` was 6.9%; that for `CCOc1cccc(C(=O)Nc2cc(-c3nc4cc(C)cc(C)c4o3)ccc2C)c1` was 9.5%.
With `O=C(CCN1C(=O)c2ccccc2C1=O)Nc1ccccc1C(=O)N1CCOCC1`, the displacement was 10%.
For the compound `COc1cc2c(C)nc3c(c(C)nn3-c3ccccc3)c2cc1OC`, the displacement amounted to 59.5%.
The value for `O=C1NC(=O)N(c2ccc(Cl)cc2)C(=O)/C1=C\c1ccc(-c2ccc([N+](=O)[O-])cc2)o1` was 105%; that for `CCC1S/C(=N\N=C\c2cccc3ccccc23)NC1=O` (stereo unspecified) was 127%.
The result for `O=C1NC(=Nc2ccc(Br)cc2)S/C1=C\c1ccc2c(c1)OCO2` reads 68.8%; that for `COc1ccc(NC(=O)C/C(C)=N/NC(=O)c2cnccn2)cc1`, -21.6%.
The result for `CC(=O)NC1=NC(=O)/C(=C\c2ccc(-c3ccc(Cl)c(C(=O)O)c3)o2)S1` reads -115%.
For `COC(=O)C1=C(C)N(c2ccccc2F)C(=O)/C1=C\c1ccccc1F`, the displacement was 112%.
The value for `CSc1ccc(/C=N/S(=O)(=O)CCc2ccccc2)cc1` was -7.7%; that for `COc1ccc(OC)c(NS(=O)(=O)c2cccc([N+](=O)[O-])c2)c1` was 2.1%.
For the compound `Nc1ncc(-c2ccc([N+](=O)[O-])cc2)cn1`, the displacement turned out to be -4.1%.
With `Cc1ccc(/C=C/C(=O)c2c3c(c(C)[nH]c2=O)CCCC3)cc1`, the displacement is 49.3%.
With `Oc1ccc(/C=N/Nc2nc3ccccc3s2)c(O)c1`, the displacement was 11.1%.
As for `O=C(Nc1ccc(-c2nc3ccccc3[nH]2)cc1)c1cccs1`, the displacement came out at -7.9%.
Turning to `CN1C(=O)/C(=C\c2ccc(-c3ccc(F)c(Cl)c3)o2)SC1=S`, the displacement was 3.9%.
With `O=C(c1cccc(F)c1)N1CCN(c2ccccc2)CC1`, the displacement worked out at -5.4%.
The result for `Cn1c(CNc2ccccc2)nc2ccccc21` reads -1.3%.
For the compound `CCOC(=O)C1=C(C)N=c2s/c(=C\c3cc4c(cc3Cl)OCO4)c(=O)n2C1c1cccs1` (stereo unspecified), the displacement is -8.9%.
The value for `O=CN1N=C(c2ccccc2)CC1(O)C(F)(F)F` (stereo unspecified) was 13.4%; that for `COc1cccc(OCCn2cc(/C=C3/SC(=S)NC3=O)c3ccccc32)c1` was -15.1%.
